Assay results: the supplement of paper PMC10720658
± gives the standard deviation of the averaged measurements.

These molecules were tested on AEK1 (Tb927.3.2440) (assay: percent reduction in TR-FRET probe signal relative to DMSO control; higher = stronger displacement of ATP-site probe (binding)). Conditions: 1 µM; incubation time 1 h.

O=c1ccc2ccc(O)c(O)c2o1 [Daphnetin] and CC(C)n1nc(-c2ccc3oc(N)nc3c2)c2c(N)ncnc21 are within error of each other in “percent reduction in TR-FRET probe signal” value (“percent reduction” for short): -1.13 ± 8.9% for the first, -2.53 ± 6.7% for the second.

CS(=O)(=O)O.Cc1ccc(NC(=O)c2ccc(CN3CCN(C)CC3)cc2)cc1Nc1nccc(-c2cccnc2)n1 [Imatinib Mesylate (STI571)] and CCn1c2ccccc2c2cc(Nc3ccnc(NCCCN4CCOCC4)n3)ccc21 are within error of each other in “percent reduction” value: 7.01 ± 21% for the first, -8.54 ± 5.5% for the second.

In the case of Cc1cnc(Nc2ccc(F)cc2Cl)nc1-c1c[nH]c(C(=O)N[C@H](CO)c2cccc(Cl)c2)c1, the “percent reduction” value is reported as 9.02 ± 15%.
